PubChem BioAssay (Tox21)
Values without a mark were called inactive. Active and inactive are the calls of the source. Calls come from the whole dose curve; as a rule, active = well fitted curve in the direction sought with a large enough effect in the repeat runs; inconclusive = weak or mixed curves; inactive = flat fitted curve, though single readings scatter.

assay: qHTS assay to test for compound auto fluorescence at 535 nm (green) in HepG2 cell free culture (AID 720686); conditions: Cell-free medium, green autofluorescence 485/535 nm; series mostly up to 91.3 µM; fluorescence, % of fluorescein control: at the top concentration
Source text: U.S. Tox21 Program National Center for Advancing Translational Sciences [NCATS] NIH Chemical Genomics Center [NCGC] U.S. Environmental Protection Agency [EPA] National Institutes of Environmental Health Sciences [NIEHS] National Toxicology Program [NTP] U.S. Food and Drug Administration [FDA] Tox21 Assay Overview: Compound auto fluorescence often interferes with screening of the compound library against various biological targets and signaling pathways. Some of these compounds may have fluorophoric properties. Such properties may interfere with the assay outputs resulting in false positives and/or negatives. To decrease such complications and ensure the compound activities are relevant in terms of biological response, the Tox21 10K compound library was screened for auto fluorescence. From the fluorophores used as reporter signals in our screening assays, the auto fluorescence equivalencies of compounds against three fluorophores have been evaluated: Triamterene, Fluorescein and Rose Bengal sodium for blue, green and red fluorescence, respectively. The fluorescence intensities were measured using Excitation/Emission wavelengths at 405/460nm, 485/535nm and 540/590nm for blue, green and red labels, respectively. This assay includes the green fluorescence data.
Tox21 Assay Protocol Summary: 5 uL of culture medium (MEM containing 10% FBS) per well was dispensed into black wall/clear bottom 1536-well plates using a Multidrop Combi Dispenser (ThermoFisher Scientific, Waltham, MA). After 23 nL compound or DMSO vehicle was transferred into assay plate by a pintool work station (Kalypsys, San Diego, CA), fluorescence intensities in the assay plates were measured by an Envision (PerkinElmer, Shelton, CT) plate reader using three labels for measuring blue, green and red fluorescence at […] 460, 535 and 590nm respectively.
% is set by controls: 0 for no effect and ±100 for the full control effect.

Row | Compound | fluorescence, % of fluorescein control | outcome
1 | CC(=O)OC(C)(C)C | -0.008% | 
2 | CN(C)C(=O)C(CCN1CCC(O)(c2ccc(Cl)cc2)CC1)(c1ccccc1)c1ccccc1 | -0.0155% [at 46 µM] | 
3 | Cc1cc(C)c(NC(=O)CN(CC(=O)O)CC(=O)O)c(C)c1Br | 0.0124% [at 46 µM] | 
4 | O=C(O)c1ccc[n+]([O-])c1 | -0.0008% [at 46 µM] | 
5 | CC(C)[N+](C)(C)CC(O)COc1cccc2ccccc12 (stereo not given) | -0.0348% [at 46 µM] | 
6 | C=C(C)C(=O)OCCCCCCCCCCCCCCCCCC | -0.0135% [at 18.6 µM] | 
7 | OC[C@H]1O[C@@H]2O[C@H]3[C@H](O)[C@@H](O)[C@@H](O[C@H]4[C@H](O)[C@@H](O)[C@@H](O[C@H]5[C@H](O)[C@@H](O)[C@@H](O[C@H]6[C@H](O)[C@@H](O)[C@@H](O[C@H]7[C@H](O)[C@@H](O)[C@@H](O[C@H]8[C@H](O)[C@@H](O)[C@@H](O[C@H]9[C@H](O)[C@@H](O)[C@@H](O[C@H]1[C@H](O)[C@H]2O)O[C@@H]9CO)O[C@@H]8CO)O[C@@H]7CO)O[C@@H]6CO)O[C@@H]5CO)O[C@@H]4CO)O[C@@H]3CO | -0.007% [at 46 µM] | 
8 | Cc1onc(-c2ccccc2)c1-c1ccc(S(N)(=O)=O)cc1 | 0.0758% [at 46 µM] | 
9 | CCCCCCCCCCCCCCCCCC(=O)OCCCCCCCCCCCCCC(C)C | 0.111% | 
10 | CC1=CC(C)C(C=O)C(C)C1 (stereo not given) | -0.0084% | 
11 | CCCCCCCCCCCCCCC | 0.0015% | 
12 | Nc1[nH]c(=O)ncc1F | 0.186% [at 18.6 µM] | 
13 | COc1cc(O)cc(O)c1 | 0.114% [at 46 µM] | 
14 | OCCCCCCO | -0.0182% [at 95.7 µM] | 
15 | C=C(C)[C@@H]1CCC2=CC(=O)C[C@@H](C)[C@]2(C)C1 | -0.0146% | 
16 | CC(C)c1cccc(C(C)C)c1N | 3e-05% | 
17 | C1CCCCCCCCCCC1 | -0.0289% [at 18.6 µM] | 
18 | CCN(CC)C(=O)c1ccc(O)c(OC)c1 |  | inactive
19 | O=C1C(CCS(=O)c2ccccc2)C(=O)N(c2ccccc2)N1c1ccccc1 (stereo not given) | -0.0165% [at 18.6 µM] | 
20 | CCN1CCCC1CNC(=O)c1cc(S(N)(=O)=O)ccc1OC (stereo not given) | 0.0468% | 

Row | Compound | fluorescence, % of fluorescein control | outcome
21 | C/C=C1\C(=O)C[C@H]2[C@@H]3CCC4=CC(=O)CC[C@]4(C)[C@H]3CC[C@]12C | -0.0136% [at 46 µM] | 
22 | CC(C)(O)c1ccccc1 | 0.0028% | 
23 | COC(=O)c1ccc(C(=O)OC)c(C(=O)OC)c1 | 0.0115% | 
24 | OCC(O)[C@@H](O)[C@H](O)[C@H](O)CO[C@H]1O[C@H](CO)[C@@H](O)[C@H](O)[C@H]1O (stereo not given in full) | -0.0799% | 
25 | CCC(C(=O)NC(N)=O)c1ccccc1 (stereo not given) |  | inactive
26 | COc1ccc(N=[N+]([O-])c2ccc(OC)cc2)cc1 | 0.0349% | 
27 | C=C[Si](OC)(OC)OC | -0.0024% | 
28 | COc1nc(C)nc(N)n1 | -0.0003% | 
29 | CC(C)COC(=O)c1ccccc1O | 0.0311% | 
30 | CCCC(C)CO (stereo not given) | 0.0165% | 
31 | C1=C\CC/C=C\CC/C=C\CC/1 | 0.0305% | 
32 | O=C(O)c1cccc(C(=O)O)n1 | -0.0092% | 
33 | CCCCN(CCO)CCO | -0.0285% | 
34 | CCCCc1ccc2cccc(S(=O)(=O)O)c2c1 | -0.0959% | 
35 | CC12CCC(CC1=O)C2(C)C (stereo not given) | 0.151% | 
36 | COc1cccc(OC)c1 | -0.0932% | 
37 | O=C(O)c1ccccc1S | -0.0385% [at 46 µM] | 
38 | CCCC=O | 0.0171% | 
39 | Cn1cnc2c(=O)[nH]c(N)nc21 | -0.0114% | 
40 | CCCCCCOC(=O)c1ccccc1O | 0.114% | 
